Laboratory results: PubChem BioAssay (NCATS)
Results filed as inconclusive are left out. The source made the active and inactive calls. Calls follow the shape of the dose curve; as a rule, active = well fitted inhibition curve with a large enough effect; inconclusive = small, poorly fitted or top-dose-only effect; inactive = flat fitted curve, though single readings scatter.

Tests used:
CRL-7250 = normal cell line; experiment: Cytotoxic Profiling of Annotated Libraries Using Quantitative High-Throughput Screening (AID 1296008); details: Five cell lines viability, CellTiter-Glo ATP luminescence, 48-72 h; max response: hits give low values; as to max response: % is scaled to controls: 0 for no effect and ±100 for the full control effect
In short: (§1)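 Compounds were pin-transferred onto cells and incubated 48 or 72 hr at 37 degree Celsius, 95% humidity. CellTiter-Glo was added, plates sat 10 min at room temperature, then ATP-coupled luminescence was imaged as the viability read-out.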

HEK293 = experiment: as above; details: Five cell lines viability, CellTiter-Glo ATP luminescence, 48-72 h; max response: hits give low values
In short: as §1

KB-3-1 = experiment: as above; details: Five cell lines viability, CellTiter-Glo ATP luminescence, 48-72 h; max response: hits give low values
In short: as §1

NIH3T3 = experiment: as above; details: Five cell lines viability, CellTiter-Glo ATP luminescence, 48-72 h; max response: hits give low values
In short: as §1

HEK293T = experiment: qHTS assay to identify novel small-molecules to repurpose for Merkel cell carcinoma treatment (AID 1296009); details: MCC and control cell lines, CellTiter-Glo viability, 72 h; at 44.8 µM (top of the series) unless noted
In short: (§2)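 Luminescence from CellTiter-Glo, read 10 min after addition at room temperature, reported viability following a 72 hr, 37 degree celsius treatment with NPC or MIPE compounds in titration; values normalized to plate controls.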

HaCat [1] = experiment: Cytotoxic Profiling of Annotated Libraries Using Quantitative High-Throughput Screening (AID 1296008); details: Five cell lines viability, CellTiter-Glo ATP luminescence, 48-72 h; max response: hits give low values; as to max response: % is scaled to controls: 0 for no effect and ±100 for the full control effect
In short: as §1

HACAT [2] = experiment: qHTS assay to identify novel small-molecules to repurpose for Merkel cell carcinoma treatment (AID 1296009); details: MCC and control cell lines, CellTiter-Glo viability, 72 h; series mostly up to 44.8 µM
In short: as §2
Also: nearly all actives have a fitted effect of over 60% in size.
Potency is read from the fitted curve at half-maximal effect.

CCc1c(C)nc2c(-c3cnn(-c4cc(CO)ccn4)c3)c[nH]n2c1=O
inactive: max response (CRL-7250) -0.312% | outcome (HEK293) | max response (KB-3-1) -1.88% | max response (NIH3T3) -6.61% | outcome (HEK293T)

COC(=O)C1=CO[C@@H](O[C@@H]2O[C@H](CO)[C@@H](O)[C@H](O)[C@H]2O)[C@@H]2C(CO)=CC[C@]12O
inactive: max response (CRL-7250) -2.05% | outcome (HEK293) | max response (KB-3-1) 9.91% | max response (NIH3T3) 1.93% | outcome (HEK293T) inactive [at 17.4 µM]

Cc1cc(=O)oc2c(C=O)c(O)ccc12
inactive: max response (CRL-7250) 0.427% | outcome (HEK293) | outcome (KB-3-1) | max response (NIH3T3) -0.325% | outcome (HEK293T)

C=C[C@H]1C(O[C@@H]2O[C@H](CO)[C@@H](O)[C@H](O)[C@H]2O)OC=C2C(=O)N3CCc4c([nH]c5ccccc45)C3CC21 (stereo not given in full)
inactive: outcome (CRL-7250) | outcome (HEK293) | outcome (KB-3-1) | max response (NIH3T3) 2.27% | outcome (HEK293T) inactive [at 17.4 µM]

CC(C)c1nnc(-c2ccc(-c3ccccc3)nc2)n1-c1cccc2nonc12
inactive: max response (CRL-7250) -7.02% | max response (HaCat [1]) 4.99% | max response (KB-3-1) 2.23% | max response (NIH3T3) 4.73%

O=C(O)CC(=O)OC[C@H]1O[C@@H](Oc2ccc3c(c2)OC[C@H]2c4cc5c(cc4O[C@@H]32)OCO5)[C@H](O)[C@@H](O)[C@@H]1O
inactive: max response (CRL-7250) -24.1% | outcome (HEK293) | max response (KB-3-1) -2.44% | max response (NIH3T3) -8.59% | outcome (HEK293T) inactive [at 17.4 µM]

CC1=C(C(=O)O)/C(=C\CO[C@@H]2O[C@H](CO)[C@@H](O)[C@H](O)[C@H]2O)C(OC(=O)/C=C\c2ccc(O)cc2)C1 (stereo not given in full)
inactive: max response (CRL-7250) 3.65% | outcome (HEK293) | outcome (KB-3-1) | max response (NIH3T3) -21.6% | outcome (HEK293T) inactive [at 17.4 µM]

CC(=O)C=C=C1C(C)(C)CC(O[C@@H]2O[C@H](CO)[C@@H](O)[C@H](O)[C@H]2O)CC1(C)O (stereo not given in full)
inactive: outcome (CRL-7250) | outcome (HEK293) | max response (KB-3-1) 0.592% | max response (NIH3T3) 4.66% | outcome (HEK293T)

CC(C)C(CO)Nc1nc(Nc2ccc(C(=O)O)c(Cl)c2)c2ncn(C(C)C)c2n1 (stereo not given)
inactive: outcome (CRL-7250) | max response (HEK293) -4.16% | max response (KB-3-1) 1.82% | max response (NIH3T3) -3.63%

C[C@H](Nc1ncnc2nc[nH]c12)c1cc2ccc(F)cc2nc1-c1ccccn1
inactive: max response (CRL-7250) -2.06% | outcome (HEK293) | outcome (KB-3-1) | max response (NIH3T3) -0.749% | outcome (HEK293T)

CC1=C(C(=O)O)/C(=C/CO[C@@H]2O[C@H](COC(=O)/C=C/c3ccc(O)cc3)[C@@H](O)[C@H](O)[C@H]2O)C(O)C1 (stereo not given in full)
inactive: max response (CRL-7250) 0.839% | max response (HaCat [1]) -4.87% | max response (KB-3-1) 2.44%

CC(O)/C=C/C1(O)C(C)C(O[C@@H]2O[C@H](CO)[C@@H](O)[C@H](O)[C@H]2O)C(O)CC1(C)C (stereo not given in full)
inactive: max response (CRL-7250) 0.975% | outcome (HEK293) | max response (KB-3-1) -3.24% | outcome (NIH3T3) | outcome (HEK293T) inactive [at 17.4 µM]

COC(=O)CCSCc1ccc(-c2onc(C)c2NC(=O)OC(C)c2ccccc2Cl)cc1 (stereo not given)
inactive: max response (CRL-7250) -4.23% | max response (HaCat [1]) -24.6% | outcome (KB-3-1)

CNC(=O)c1ccccc1Nc1nc(Nc2ccc3c(c2OC)CCCC(N2CCN(CCO)CC2)C3)ncc1Cl (stereo not given)
active: Potency (CRL-7250) 7.31 µM | Potency (HEK293) 5.17 µM | Potency (KB-3-1) 10.3 µM | Potency (NIH3T3) 9.2 µM | Potency (HACAT [2]) 5.8 µM

CC1CC(O)C2(OC1=O)OC1C(O)C3C4CCC5CC(OC6OC(CO)C(O)C(O)C6OC6OC(C)C(O)C(O)C6O)CCC5(C)C4CCC3(C)C1C2C (stereo not given)
inactive: max response (CRL-7250) -9.09% | outcome (HEK293) | outcome (KB-3-1) | outcome (NIH3T3) | outcome (HEK293T) inactive [at 17.4 µM]

COc1cc(O)cc(/C=C/c2ccc(O[C@@H]3O[C@H](CO)[C@@H](O)[C@H](O)[C@H]3O)cc2)c1
inactive: max response (CRL-7250) -0.761% | max response (HaCat [1]) 0.534% | outcome (KB-3-1) | max response (NIH3T3) 4.58%

OC1CCC(Nc2ncc3nc(Nc4c(F)cc(F)cc4F)n([C@H]4CCOC4)c3n2)CC1 (stereo not given in full)
inactive: max response (CRL-7250) -2.71% | outcome (HEK293) | outcome (KB-3-1) | max response (NIH3T3) 3.11% | outcome (HEK293T)

CC1CCN(C(=O)CC#N)CC1N(C)c1ncnc2[nH]ccc12 (stereo not given)
inactive: max response (CRL-7250) 0.271% | outcome (HEK293) | outcome (KB-3-1) | outcome (HEK293T)

Nc1nc(-n2cc(C(=O)O)c(=O)c3cc(F)c(N4CC(O)C4)c(Cl)c32)c(F)cc1F
inactive: max response (CRL-7250) -9.26% | outcome (HEK293) | max response (KB-3-1) -18.7% | max response (NIH3T3) 2.73% | outcome (HEK293T)

CCOc1ccc(NC(=S)N2CCC(C(O)(c3ccccc3)c3ccccc3)CC2)cc1
inactive: max response (CRL-7250) -3% | max response (HaCat [1]) 1.92% | outcome (KB-3-1) | max response (NIH3T3) -1.64%

C=C1C[C@]23C[C@H]1CC[C@H]2[C@@]12CC[C@H](O)[C@@](C)(C(=O)O1)[C@H]2[C@@H]3C(=O)O
inactive: max response (CRL-7250) -11.3% | max response (HaCat [1]) -1.9% | max response (KB-3-1) 6.55% | max response (NIH3T3) 3.45%

CC(NC(=O)C(O)C(C)C)C(=O)NC1C(=O)N(C)CCc2ccccc21 (stereo not given)
inactive: max response (CRL-7250) -0.526% | outcome (HEK293) | outcome (KB-3-1) | outcome (NIH3T3) | outcome (HEK293T)
